Results taken from PubChem BioAssay (Tox21).
Results filed as inconclusive are left out. Entries that show only a call come without a potency. Activity calls are given as the source filed them. Unless noted, calls follow the shape of the dose curve; as a rule, active = well fitted curve in the direction sought with a large enough effect in the repeat runs; inconclusive = weak or mixed curves; inactive = no such curve, though single readings can be large; an effect the other way counts as inactive or inconclusive.

Tests used:
[1] = qHTS assay to identify small molecule antagonists of the glucocorticoid receptor (GR) signaling pathway - cell viability counter screen (AID 720693); also: nearly all actives have a fitted effect of over 55% in size
[2] = qHTS assay for identifying genotoxic compounds that show differential cytotoxicity against isogenic chicken DT40 cell lines with known DNA damage response pathways - wild type cell line (AID 743012); also: nearly all actives have a fitted effect of over 60% in size; also: potency is read from the fitted curve at half-maximal effect
Summary of the method: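 Viability by ATP luminescence (CellTiter-Glo, 30 min RT) after 40 h compound treatment at 37 C/5% CO2, using 300 parental DNA repair-proficient DT40 cells per well.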

[3] = qHTS assay for identifying genotoxic compounds that show differential cytotoxicity against isogenic chicken DT40 cell lines with known DNA damage response pathways - Rev3 mutant cell line (AID 743014); also: nearly all actives have a fitted effect of over 55% in size; also: potency is read from the fitted curve at half-maximal effect
[4] = qHTS assay for identifying genotoxic compounds that show differential cytotoxicity against isogenic chicken DT40 cell lines with known DNA damage response pathways - Rad54/Ku70 mutant cell line (AID 743015); also: nearly all actives have a fitted effect of over 60% in size; also: potency is read from the fitted curve at half-maximal effect
[5] = qHTS assay to identify small molecule antagonists of the androgen receptor (AR) signaling pathway - cell viability counter screen (AID 743033; also: nearly all actives have a fitted effect of over 45% in size; also: potency is read from the fitted curve at half-maximal effect)
[6] = biological target: Androgen receptor (Homo sapiens) (UniProt P10275); assay: qHTS assay to identify small molecule antagonists of the androgen receptor (AR) signaling pathway (AID 743035; active = well fitted inhibition curve with a large enough effect in the signal ratio in the repeat runs, not every such curve was filed as active; the % refers to the signal ratio)
Summary of the method: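 Antagonist mode: AR-bla HEK293 cells co-treated with test compounds and agonist R1881 for 16 h at 37C, 5% CO2. Beta-lactamase activity read as FRET fluorescence after 2 h room-temperature substrate loading.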

[7] = biological target: Androgen receptor (Homo sapiens) (UniProt P10275); assay: qHTS assay to identify small molecule agonists of the androgen receptor (AR) signaling pathway (AID 743036; active = well fitted activation curve with a large enough effect in the signal ratio in the repeat runs, with a control signal flat, not every such curve was filed as active; the % refers to the signal ratio)
Summary of the method: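 Reporter line: GeneBLAzer AR-UAS-bla-GripTite (HEK293). Steps: plate cells, 4 h rest, add compounds, 16 h at 37C, add LiveBLAzer B/G substrate, 2 h at RT, read fluorescence.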

[8] = qHTS assay to identify small molecule antagonists of the androgen receptor (AR) signaling pathway using the MDA cell line - cell viability counter screen (AID 743041; also: nearly all actives have a fitted effect of over 45% in size; also: potency is read from the fitted curve at half-maximal effect)
Summary of the method: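 Using the breast carcinoma line MDA-kb2 AR-luc, test chemicals were co-incubated with R1881 for 16 h; CellTiter-Fluor reagent, added at 15.5 h, provided a fluorescence measure of live cells.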

[9] = biological target: Androgen receptor (Homo sapiens) (UniProt P10275); assay: qHTS assay to identify small molecule antagonists of the androgen receptor (AR) signaling pathway using the MDA cell line (AID 743042; also: nearly all actives have a fitted effect of over 55% in size)
Summary of the method: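 Antagonist mode: compounds plus R1881 agonist added to MDA-kb2 AR-luc cells, incubated 16 h at 37C. Luciferase reporter luminescence quantified, with multiplexed CellTiter-Fluor readout for cell viability.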

[10] = qHTS assay to identify small molecule antagonists of the thyroid receptor (TR) signaling pathway - cell viability counter screen (AID 743064); also: nearly all actives have a fitted effect of over 50% in size; also: potency is read from the fitted curve at half-maximal effect
Summary of the method: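 Plate GH3.TRE-Luc cells; incubate 4 h at 37 °C; add compound, then T3 to 1 nM final; incubate 23.5 h; add CellTiter-Fluor; incubate 30 min at 37 °C, 5% CO2; read fluorescence.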

[11] = qHTS assay to identify small molecule antagonists of the thyroid receptor (TR) signaling pathway (AID 743065); also: nearly all actives have a fitted effect of over 55% in size; also: potency is read from the fitted curve at half-maximal effect
Summary of the method: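 Antagonism measured as loss of luciferase signal in GH3 cells stably carrying a TRE-luciferase reporter, co-treated with compound and T3 (1 nM final) for 23.5 h at 37 C. Viability was read in the same well by CellTiter-Fluor.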

[12] = tested on: thyroid hormone receptor (rat, GH3 cells); assay: qHTS assay to identify small molecule agonists of the thyroid receptor (TR) signaling pathway (AID 743066; calls by dose curve)
[13] = biological target: Estrogen receptor (Homo sapiens) (UniProt P03372); assay: qHTS assay to identify small molecule antagonists of the estrogen receptor alpha (ER-alpha) signaling pathway (AID 743069; active = well fitted curve in the direction sought with a large enough effect in the signal ratio in the repeat runs, not every such curve was filed as active; the % refers to the signal ratio)
Summary of the method: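 Fluorescence intensity from a beta-lactamase FRET substrate served as the read-out. Cells: HEK293 with stably integrated ER-alpha-UAS-bla reporter. Agonist 17beta-estradiol was co-added with compounds; incubation 18 hr at 37C, substrate 2 hr at room temperature.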

[14] = qHTS assay to identify small molecule antagonists of the estrogen receptor alpha (ER-alpha) signaling pathway - cell viability counter screen (AID 743074; calls by dose curve; also: nearly all actives have a fitted effect of over 45% in size)
[15] = biological target: Estrogen receptor (Homo sapiens) (UniProt P03372); assay: qHTS assay to identify small molecule agonists of the estrogen receptor alpha (ER-alpha) signaling pathway (AID 743075; calls by dose curve)
[16] = biological target: Estrogen receptor (Homo sapiens) (UniProt P03372); assay: qHTS assay to identify small molecule agonists of the estrogen receptor alpha (ER-alpha) signaling pathway using the BG1 cell line (AID 743079); also: nearly all actives have a fitted effect of over 20% in size
[17] = qHTS assay to identify small molecule antagonists of the estrogen receptor alpha (ER-alpha) signaling pathway using the BG1 cell line (AID 743080; calls by dose curve;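 also: BG1 cells stimulated with 17beta-estradiol alongside compound; series mostly up to about 70 µM; nearly all actives have a fitted effect of over 25% in size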)
Summary of the method: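 BG1Luc4E2, endogenous ER-alpha, 4xERE-luc; 5 d charcoal-stripped FBS, phenol red free; 24 h plating; cpd + 17beta-estradiol 21.5 h, 37 C/5% CO2; CellTiter-Fluor viability 30 min, then ONE-Glo luciferase 30 min RT.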

[18] = qHTS assay to identify small molecule antagonists of the estrogen receptor alpha (ER-alpha) signaling pathway using the BG1 cell line - cell viability counter screen (AID 743081);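 also: compound given together with 17beta-estradiol as the ER stimulus; series mostly up to about 70 µM; nearly all actives have a fitted effect of over 45% in size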
[19] = biological target: Aromatase (Homo sapiens) (UniProt P11511); assay: qHTS assay to identify aromatase inhibitors (AID 743083); also: nearly all actives have a fitted effect of over 55% in size; also: potency is read from the fitted curve at half-maximal effect
Sequence of Aromatase (Homo sapiens) (P11511 whole entry, looked up): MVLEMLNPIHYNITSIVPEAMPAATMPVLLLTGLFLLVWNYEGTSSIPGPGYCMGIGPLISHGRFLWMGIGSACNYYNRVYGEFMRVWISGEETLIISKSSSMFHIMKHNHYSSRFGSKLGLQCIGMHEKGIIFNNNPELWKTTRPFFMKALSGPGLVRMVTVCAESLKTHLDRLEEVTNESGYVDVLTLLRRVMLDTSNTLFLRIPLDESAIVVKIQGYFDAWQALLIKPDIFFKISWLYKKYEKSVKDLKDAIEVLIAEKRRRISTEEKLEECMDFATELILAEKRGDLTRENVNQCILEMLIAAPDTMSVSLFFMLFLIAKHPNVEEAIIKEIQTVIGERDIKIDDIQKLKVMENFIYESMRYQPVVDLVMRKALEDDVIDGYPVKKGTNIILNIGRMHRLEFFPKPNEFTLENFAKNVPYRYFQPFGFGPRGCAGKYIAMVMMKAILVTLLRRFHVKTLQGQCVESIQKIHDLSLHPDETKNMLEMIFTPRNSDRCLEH

Sequence of Androgen receptor (Homo sapiens) (P10275 whole entry, looked up): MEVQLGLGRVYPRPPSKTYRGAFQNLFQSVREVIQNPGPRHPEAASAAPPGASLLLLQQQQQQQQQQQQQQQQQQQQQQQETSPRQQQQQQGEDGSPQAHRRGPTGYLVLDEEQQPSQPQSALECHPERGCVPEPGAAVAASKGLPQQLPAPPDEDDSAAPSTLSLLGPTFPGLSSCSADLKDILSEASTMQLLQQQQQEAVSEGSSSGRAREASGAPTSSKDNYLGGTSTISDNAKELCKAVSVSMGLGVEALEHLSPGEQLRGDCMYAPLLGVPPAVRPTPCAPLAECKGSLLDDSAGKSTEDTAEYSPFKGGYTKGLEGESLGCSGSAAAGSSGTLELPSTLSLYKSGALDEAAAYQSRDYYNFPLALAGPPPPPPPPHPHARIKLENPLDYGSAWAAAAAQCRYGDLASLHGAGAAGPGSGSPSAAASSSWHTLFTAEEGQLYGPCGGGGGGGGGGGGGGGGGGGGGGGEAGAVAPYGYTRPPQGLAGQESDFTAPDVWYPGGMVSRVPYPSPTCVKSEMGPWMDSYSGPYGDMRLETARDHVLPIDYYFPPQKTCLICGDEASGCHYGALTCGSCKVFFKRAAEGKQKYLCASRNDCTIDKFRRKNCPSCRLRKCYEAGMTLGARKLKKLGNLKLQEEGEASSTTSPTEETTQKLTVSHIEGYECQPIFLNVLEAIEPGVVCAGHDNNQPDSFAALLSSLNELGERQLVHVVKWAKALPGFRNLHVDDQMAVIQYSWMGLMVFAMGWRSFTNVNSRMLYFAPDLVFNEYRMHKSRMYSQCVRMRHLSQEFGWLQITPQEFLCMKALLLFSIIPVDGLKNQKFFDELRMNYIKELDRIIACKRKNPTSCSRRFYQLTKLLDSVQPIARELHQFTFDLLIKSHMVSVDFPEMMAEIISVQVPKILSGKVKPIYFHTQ
Sequence of Estrogen receptor (Homo sapiens) (P03372 whole entry, looked up): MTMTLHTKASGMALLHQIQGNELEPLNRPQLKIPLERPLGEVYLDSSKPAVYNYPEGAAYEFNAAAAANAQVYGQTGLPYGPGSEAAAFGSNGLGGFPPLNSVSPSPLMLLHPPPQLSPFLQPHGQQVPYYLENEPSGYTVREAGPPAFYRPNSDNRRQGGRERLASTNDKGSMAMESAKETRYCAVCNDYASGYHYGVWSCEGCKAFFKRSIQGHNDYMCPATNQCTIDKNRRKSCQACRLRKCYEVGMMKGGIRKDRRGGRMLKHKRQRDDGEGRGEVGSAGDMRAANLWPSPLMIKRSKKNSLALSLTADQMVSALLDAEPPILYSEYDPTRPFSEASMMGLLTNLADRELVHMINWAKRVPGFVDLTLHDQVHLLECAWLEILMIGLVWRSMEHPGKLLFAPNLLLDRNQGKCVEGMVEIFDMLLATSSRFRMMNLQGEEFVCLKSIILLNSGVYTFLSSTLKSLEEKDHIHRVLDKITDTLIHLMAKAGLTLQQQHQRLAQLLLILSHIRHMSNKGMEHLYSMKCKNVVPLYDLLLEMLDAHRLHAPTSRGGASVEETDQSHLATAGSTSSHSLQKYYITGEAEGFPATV

Row | Compound | Potency [1] | Potency [2] | Potency [3] | Potency [4] | Potency [5] | Potency [6] | outcome [7] | Potency [8] | Potency [9] | Potency [10] | Potency [11] | Potency [12] | Potency [13] | outcome [14] | Potency [15] | Potency [16] | Potency [17] | Potency [18] | Potency [19]
1 | N[C@H]1C(O)O[C@H](CO)[C@H](O)[C@@H]1O (stereo not given in full) | inactive | inactive | inactive | inactive | inactive | inactive | inactive | inactive | inactive | inactive | inactive | inactive | inactive | inactive | inactive | inactive | inactive | inactive | inactive
2 | Cn1c(=O)c2c(ncn2CC(O)CO)n(C)c1=O (stereo not given) | inactive | inactive | inactive | inactive | inactive |  |  | inactive |  | inactive | inactive | inactive | inactive | inactive | inactive | inactive | inactive | inactive | inactive
3 | Cc1cccc(C(C)(C)C)c1O | inactive | inactive | inactive | inactive | inactive |  |  | inactive |  | inactive | inactive | inactive |  | inactive | inactive | inactive | inactive | inactive | inactive
4 | SC1CCCC1 | inactive | inactive | inactive | inactive | inactive |  |  | inactive |  | inactive | inactive | inactive | inactive | inactive | inactive |  | inactive | inactive | inactive
5 | OC(CCN1CCCCC1)(c1ccccc1)C1CCCCC1 (stereo not given) | inactive | 26.6 µM (active) | inactive | inactive | inactive |  |  | inactive |  | inactive | inactive | inactive | inactive | inactive | inactive | inactive |  | inactive | inactive
6 | O=C(c1ccccc1)c1ccc2n1CCC2C(=O)O (stereo not given) | inactive | inactive | inactive | inactive | inactive |  |  | inactive |  | inactive | inactive | inactive |  | inactive |  |  |  | inactive | inactive
7 | CCCCCCCCN(C)C | inactive | inactive | inactive | inactive | inactive |  |  | inactive |  | inactive | inactive | inactive | inactive | inactive | inactive | inactive | inactive | inactive | inactive
8 | CCCOc1ccc2nc(NC(=O)OC)[nH]c2c1 | inactive | 0.237 µM (active) | 0.237 µM (active) | 0.335 µM (active) | inactive |  |  | inactive | inactive |  | 0.422 µM (active) | inactive | inactive | inactive |  | inactive | inactive | inactive | inactive
9 | O=C(Cl)c1ccc([N+](=O)[O-])cc1 | inactive | inactive | inactive | inactive | inactive | inactive |  | inactive | inactive | inactive | inactive | inactive | inactive | inactive | inactive | inactive | inactive | inactive | inactive
10 | CCCC[C@H]1CN(CC2CCOCC2)C(=O)OC12CCN(C1(C)CCN(C(=O)c3c(C)ncnc3C)CC1)CC2 | inactive | inactive | inactive | inactive | inactive |  |  | inactive |  | inactive | inactive | inactive |  | inactive |  |  |  | inactive | inactive
11 | CC(C)NCC(O)COc1ccc(CC(N)=O)cc1 (stereo not given) | inactive | inactive | inactive | inactive | inactive |  |  | inactive |  | inactive | inactive | inactive | inactive | inactive | inactive | inactive | inactive | inactive | 
12 | CN(C)CCCOc1nn(Cc2ccccc2)c2ccccc12 | inactive | 12.7 µM (active) | 12.7 µM (active) | 11.4 µM (active) | inactive |  |  | inactive |  | 8.04 µM (active) | 9.02 µM (active) | inactive | inactive | inactive | inactive | inactive | inactive | inactive | inactive
13 | CCN(CC)C(C)=O | inactive | inactive | inactive | inactive | inactive |  |  | inactive |  | inactive | inactive | inactive |  | inactive |  |  |  | inactive | inactive
14 | CCCCCCCCCCCCC(=O)O | inactive | inactive | inactive | inactive | inactive |  |  | inactive |  | inactive | inactive | inactive |  | inactive | inactive |  | inactive | inactive | inactive
15 | COCCCCCCCCOCCC[Si](C)(O[Si](C)(C)C)O[Si](C)(C)C | inactive | 5.45 µM (active) | 6.11 µM (active) | 6.11 µM (active) | 6.92 µM (active) |  |  | 21.7 µM (active) |  | inactive |  | inactive |  |  |  |  |  |  | 19.3 µM (active)
16 | O=C(NN1CCCC1)NS(=O)(=O)c1ccc(Cl)cc1 | inactive | inactive | inactive | inactive | inactive |  |  | inactive |  | inactive | inactive | inactive | inactive | inactive | inactive | inactive | inactive |  | inactive
17 | CCOC(=O)CC(C)C | inactive | inactive | inactive | inactive | inactive |  |  | inactive |  | inactive | inactive | inactive | inactive | inactive | inactive | inactive | inactive | inactive | inactive
